Reference: PubChem BioAssay (NCATS)
Records with an inconclusive call do not appear. A number with no mark means an inactive call. Calls of active or inactive are those of the source. Calls come from the whole dose curve; as a rule, active = well fitted inhibition curve with a large enough effect; inconclusive = small, poorly fitted or top-dose-only effect; inactive = flat fitted curve, though single readings scatter.

target: Ubiquitin carboxyl-terminal hydrolase 1 (Homo sapiens) (UniProt O94782); test: Inhibitors of USP1/UAF1: Pilot qHTS (AID 504865); details: purified USP1/UAF1, Ub-rhodamine cleavage fluorescence; series mostly up to 114 µM; activity change, negative = inhibition: at the top concentration; note: nearly all actives have a fitted effect of over 35% in size;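 for activity change, negative = inhibition: rhodamine fluorescence freed from ubiquitin-rhodamine substrate followed over time; top concentration of the series differs between compounds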
Sequence (O94782 whole entry, looked up): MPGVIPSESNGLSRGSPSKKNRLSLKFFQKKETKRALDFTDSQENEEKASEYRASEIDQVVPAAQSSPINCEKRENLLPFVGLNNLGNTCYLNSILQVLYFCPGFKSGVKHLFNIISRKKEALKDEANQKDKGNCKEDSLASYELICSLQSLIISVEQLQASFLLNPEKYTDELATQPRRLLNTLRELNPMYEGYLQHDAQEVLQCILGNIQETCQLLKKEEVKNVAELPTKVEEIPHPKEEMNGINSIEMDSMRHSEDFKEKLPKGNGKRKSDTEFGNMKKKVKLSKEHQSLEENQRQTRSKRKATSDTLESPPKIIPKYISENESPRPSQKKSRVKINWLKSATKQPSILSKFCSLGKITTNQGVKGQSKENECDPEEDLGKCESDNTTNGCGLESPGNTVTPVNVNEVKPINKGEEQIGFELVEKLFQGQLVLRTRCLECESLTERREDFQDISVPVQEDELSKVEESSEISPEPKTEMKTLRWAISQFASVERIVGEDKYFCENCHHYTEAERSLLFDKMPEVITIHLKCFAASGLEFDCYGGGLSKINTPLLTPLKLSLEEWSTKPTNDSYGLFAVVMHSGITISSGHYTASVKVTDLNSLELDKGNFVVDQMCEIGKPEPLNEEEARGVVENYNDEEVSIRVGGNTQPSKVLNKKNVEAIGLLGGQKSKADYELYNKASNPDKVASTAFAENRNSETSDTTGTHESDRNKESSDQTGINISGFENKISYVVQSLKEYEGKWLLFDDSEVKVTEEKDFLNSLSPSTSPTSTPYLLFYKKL
Outline: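 Kinetic fluorescence assay: 1nM USP1/UAF1, 15 min compound preincubation, then 150nM Ub-Rho; 480/540 nm.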
% is set by controls: 0 for no effect and ±100 for the full control effect; potency is the fitted concentration of half-maximal effect.

Row | Structure (SMILES) | activity change, negative = inhibition | Potency
1 | CC(=O)O[C@]1(C(C)=O)CC[C@H]2[C@@H]3C=C(Cl)C4=CC(=O)CC[C@]4(C)[C@H]3CC[C@@]21C | -8.52% | 
2 | Nc1ccc(S(=O)(=O)NCc2ccccc2)cc1 | -6.29% | 
3 | NCc1ccccc1Sc1ccccc1CO | -7.68% | 
4 | CC(=O)Nc1ccc(S(=O)(=O)Nc2ccc([N+](=O)[O-])cc2)cc1 | -4.4% | 
5 | CC[N+](C)(CC)CCOC(=O)C(O)(c1ccccc1)C1CCCCC1 (stereo not given) | -6.5% | 
6 | CN1CCN(c2cc3c(cc2F)c(=O)c(C(=O)O)cn3-c2ccc(F)cc2)CC1 | -4.79% | 
7 | O=C(NC1CCN(CCc2c[nH]c3ccccc23)CC1)c1ccccc1 | -7.29% | 
8 | NC(=O)n1c(O)c(C(=O)c2cccs2)c2cc(Cl)ccc21 | -14.1% | 
9 | Nc1ccc(S(=O)(=O)Nc2cnc3ccccc3n2)cc1 |  | inactive
10 | COP(=O)(OC)OC(c1ccc(Cl)cc1)P(=O)(OC)OC (stereo not given) | -5.82% | 
11 | O=C1C(O)=C(O)C(=O)C(O)=C1O |  | 50.1 µM (active)
12 | CCN(CC)CCNC(=O)c1cc(Br)c(N)cc1OC | -7.02% | 
13 | CC(C(=O)O)c1cccc(Oc2ccccc2)c1 (stereo not given) | -8.95% | 
14 | Cn1c(=O)c2[nH]c(Br)nc2n(C)c1=O | -8.32% | 
15 | C=CCN1CCc2nc(N)sc2CC1 | -8.58% | 
16 | CCCCCN=C(N)N/N=C/c1c[nH]c2ccc(OC)cc12 |  | inactive
17 | CCOc1ccccc1OCCN[C@H](C)Cc1ccc(OC)c(S(N)(=O)=O)c1 | -10.4% | 
18 | O=C(O)CCC(=O)Nc1ccc(S(=O)(=O)Nc2nccs2)cc1 | -7.08% [at 54.9 µM] | 

Row | Structure (SMILES) | activity change, negative = inhibition | Potency
19 | Cc1cccc(C)c1NC(=O)c1ccccc1C(=O)O | -8.19% | 
20 | CCCCCCCCOc1ccc(C(=O)c2ccccc2)c(O)c1 | -6.21% | 
21 | COc1cc(C)nc(-n2nc(C)cc2OC)n1 | 0.535% [at 54.9 µM] | 
22 | O=c1[nH]c(=O)n([C@H]2C[C@H](O)[C@@H](CO)O2)cc1F |  | inactive
23 | NC(=S)N/N=C/c1cccnc1 | -7.81% | 
24 | CCOc1ccccc1C(N)=O | 0.456% | 
25 | C/C=C/C=N/NC(=O)c1ccncc1 | -2.59% | 
26 | CCC(C(=O)OCCOCCN(CC)CC)c1ccccc1 (stereo not given) | -8.22% | 
27 | COc1cc(NS(=O)(=O)c2ccc(N)cc2)ncn1 | -1.92% [at 54.9 µM] | 
28 | CCOC(=O)Nc1ccc2c(c1)N(C(=O)CCN1CCOCC1)c1ccccc1S2 | 5.94% [at 54.9 µM] | 
29 | C#C[C@]1(O)CC[C@H]2[C@@H]3CCc4cc(OC)ccc4[C@H]3CC[C@@]21C | -3.1% | 
30 | Cc1c[nH]c2ccccc12 | 0.815% | 
31 | CC(=O)NCCCCCC(=O)O | -4.07% | 
32 | Cc1ccc2c(Br)cc(Br)c(O)c2n1 | -11.1% | 
33 | CCC1Nc2cc(Cl)c(S(N)(=O)=O)cc2S(=O)(=O)N1 (stereo not given) | -5.99% | 
34 | COc1ccc(-c2cc(C(F)F)nn2-c2ccc(S(N)(=O)=O)cc2)cc1F | -8.17% | 
35 | CC1(COc2ccc(CC3SC(=O)NC3=O)cc2)CCCCC1 (stereo not given) |  | 20 µM (active)
